JMJD2A Tudor inh – inhibitors of human JMJD2A Tudor domain; AlphaScreen JMJD2A-Tudor / H3K4me3 peptide binding; 4.4% of 390,000 active; AID 504339; O75164; Potency, µM (series often up to 114 µM), for the others: at the top dose activity change, negative = inhibition, actives largely listed as inhibitors; further: on the % scale 0 is the no-effect control and ±100 the full control effect; nearly all actives have a fitted effect of over 50% in size
L3MBTL1 block – blocks human L3MBTL1. Q9Y468. AlphaScreen L3MBTL1–H3K9me1 peptide binding. 0.66% of 230,000 active. Potency, µM (doses to about 57.1 µM), for inactives: at the highest dose activity, negative = inhibition, actives largely listed as inhibitors; further: on the % scale 0 is the no-effect control and ±100 the full control effect; nearly all actives have a fitted effect of over 60% in size
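L3MBTL1 50 nM + b-AHA-H3(1-15)K9me1 75 nM, 30 min RT; compound added, 30 min RT; streptavidin donor/Ni-chelate acceptor beads 10 ug/mL each final, 30 min RT dark; AlphaScreen read.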
BAZ2B inh – inhibitors of human BAZ2B bromodomain. Q9UIF8. AlphaScreen BAZ2B-H3K14Ac peptide displacement. Potency, µM (top dose mostly 114 µM), inactives show at the top dose activity change, negative = inhibition, usual class: inhibitors. 4.4% of 360,000 active. AID 504333; further: on the % scale 0 is the no-effect control and ±100 the full control effect; nearly all actives have a fitted effect of over 60% in size
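In this displacement format the biotinylated H3(5-23) peptide acetylated at Lys14 serves as ligand at 50 nM, with BAZ2B at 50 nM in PBS pH 7.4 containing 0.01% Tween-20. Donor and acceptor beads are 10 ug/mL final.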
VDR inh – blocks the human vitamin D receptor. 0.93% of 400,000 active. AID 504847. P11473. Potency, µM, for inactives: max response, negative = inhibition, actives largely listed as inhibitors. VDR-SRC2-3 peptide fluorescence polarization, 2 h; further: on the % scale 0 is the no-effect control and ±100 the full control effect
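The screen uses fluorescence polarization to detect compounds that interfere with recruitment of the SRC2-3 coactivator peptide to VDR; plates are read after 2 h at room temperature.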
HP1b binding inh – HP1-beta chromodomain-methylated histone interaction inhibition | P83916 | 0.56% of 390,000 active | AlphaScreen HP1-beta / biotin-H3K9me3 peptide binding | Potency, µM (doses to about 114 µM), without a hit: at the highest dose activity change, negative = inhibition, most hits filed as inhibitors; further: nearly all actives have a fitted effect of over 70% in size
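AlphaScreen: HP1-beta (50 nM) preformed 30 min with biotin-H3(1-18)K9me3 peptide (50 nM) in PBS pH 7.4, 0.01% Tween-20. Compound added for 30 min at RT, then streptavidin donor/nickel chelate acceptor beads (10 ug/mL) for 30 min.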
PLK1 PBD block – inhibitors of human PLK1 polo-box domain binding; Plk1 PBD binding of FITC phosphopeptide, fluorescence polarization; Potency, µM, without a hit: max response, negative = inhibition, usual class: inhibitors; 2.8% of 360,000 active; AID 720504; P53350; further: series mostly up to about 57 µM; on the % scale 0 is the no-effect control and ±100 the full control effect; nearly all actives have a fitted effect of over 65% in size
Active calls of the source: *; ? = inconclusive; . = no result given; ! = repeats disagree; [ ] = another dose, or the depositor's remark. An excerpt weighted towards active compounds, which were near 6.9% of everything screened. The call rests on the fitted dose curve; in most records, active means well fitted curve in the direction sought with a large enough effect; inconclusive means small, poorly fitted or top-dose-only effect, or another doubt; inactive means no such curve, though single readings can be large; an effect the other way counts as inactive or inconclusive. Potency means the concentration at half of the fitted maximal effect.

SMILES	JMJD2A Tudor inh	L3MBTL1 block	BAZ2B inh	VDR inh	HP1b binding inh	PLK1 PBD block
CC1=CC(C)(C)Nc2ccc(OC(=O)CN3C(=O)c4cccc5cccc(c45)C3=O)cc21	?	?	50.1µM*	?	-21.0%	?
Cc1cccc(-c2ccc3ncnc(N(C)Cc4ccco4)c3c2)c1	.	8.5%	-26.6%	.	.	.
COc1ccccc1CNS(=O)(=O)c1c(C)nc2sc(C)cn2c1=O	4.8%	.	-18.3%	22.5%	43.5%	.
Cc1ccc(-n2nc3ccc(N)cc3n2)cc1C	-24.6%	-20.1%	50.1µM*	-0.3%	-12.0%	-5.1%
COC(=O)CCC(C)C1CCC2C3C(O)C[C@@H]4CC(O)CC[C@@]4(C)C3CC(O)[C@]12C (stereo partly drawn)	.	.	.	6.6%	.	.
Cc1ccnc(NC(=O)c2cccc([N+](=O)[O-])c2C)c1	-3.5%	-3.8%	-16.4%	0.9%	28.1%	2.2%
Cc1c(Cl)c([N+](=O)[O-])nn1CCCC(=O)N(Cc1ccccc1)Cc1ccccc1	-21.6%	-15.6%	-38.8%	-28.5%	51.4%	-8.5%
Cc1cccc(Cc2c(C)[nH]c(=O)c(C#N)c2C)c1	-3.5%	0.8%	89.1µM*	-11.2%	44.0%	-8.3%
FC(F)(F)c1ccccc1NC(=S)Nc1cccc2cnccc12	-28.2%	0.9%	?	3.9%	?	29.9µM*
Cc1cccc(NC(=O)CN2C(=O)c3ccccc3Sc3ncccc32)c1C	-11.7%	.	-11.7%	17.2%	24.0%	.
CSCCC(NC(=O)C1CCCC1)c1nnc2ccccn12 (stereo not drawn)	6.9%	.	-13.1%	-15.5%	14.3%[57 µM]	2.6%
O=C(NCc1ccco1)C(c1ccco1)N(CCc1ccccc1)C(=O)Cn1nnc2ccccc21 (stereo not drawn)	-30.1%[11.4 µM]	-8.9%	-32.8%	2.1%	?	3.77µM*
CC(C)(C)c1ccc(C(=O)Nc2nnc3n2CCS3)cc1	-3.9%	.	2.1%	-1.7%	23.6%[57 µM]	.
CC(C)(C)OC(=O)N1CCC(c2cc(=O)n3[nH]cc(C(=O)NC4CCCC4)c3n2)CC1	-16.6%	.	-1.0%	-0.7%	40.6%	-21.8%
O=C(Nc1cc(-c2nc3ncccc3o2)ccc1Cl)c1ccc([N+](=O)[O-])o1	-8.4%	.	-10.4%	17.7%	19.9%	-3.0%
Cc1ccc(CNCc2cn[nH]c2-c2ccc(C)cc2)cc1	-17.0%	.	.	-26.8%	23.7%	.
CC1(C)NC(=O)N(CCOc2cccc(Cl)c2Cl)C1=O	-1.9%	-0.3%	6.6%	-6.6%	64.1%	-7.3%
O=C(Oc1ccc(Cl)c2cccnc12)c1cccnc1	-26.3%	?	56.2µM*	6.8%	45.0%	-5.9%
Cc1cc2ccccn2c1C(=O)c1ccc(Cl)c([N+](=O)[O-])c1	?	-16.2%	11.2µM*	-2.5%	?	3.3%
CCN(CC)CCNc1nc(-c2ccco2)c2c(c1C#N)CC(C)(C)OC2	-10.0%	-3.8%	2.0%	1.3%	23.6%	-5.2%
CN1CCN(C(=S)NC(=O)c2ccc(S(=O)(=O)N3CCOCC3)cc2)CC1	44.7µM*	6.1%	?	-17.0%	-17.7%	?
CC(=C/c1ccccc1)/C=N/n1c(-c2ccncc2)n[nH]c1=S	10µM*	-2.6%[11.4 µM]	?	-2.4%	?	-20.5%
O=C(Nc1ccc2c(c1)OCO2)c1ccc(Cl)cc1Cl	-17.1%	.	-22.0%	-4.0%	38.7%	-1.8%
Cn1nnnc1Sc1ncnc2scc(-c3cccc(N)c3)c12	-31.5%	.	.	.	.	.
C=CCSc1nc2ccsc2c(=O)n1-c1cccnc1	-11.3%[11.4 µM]	.	-18.2%	-16.0%	-12.0%	26.7µM*
SMILES	JMJD2A Tudor inh	L3MBTL1 block	BAZ2B inh	VDR inh	HP1b binding inh	PLK1 PBD block
CCOC(=O)c1sc(NC(=O)C2=COCCO2)c(C#N)c1C	-11.0%	-4.4%	9.3%	?	?	26.7µM*
CN(CCOc1ccccc1)CC(O)COCc1ccccc1F (stereo not drawn)	?	.	70.8µM*	-1.9%	?	-12.5%
COc1ccc(N/N=C(/C)c2cnnc(-c3ccccc3)n2)cc1	79.4µM*	-2.7%	-37.7%	-11.1%	-13.3%	12.3%
O=C(COC(=O)Cc1ccc(S(=O)(=O)N2CCOCC2)s1)NCCc1ccccc1	-27.2%	.	50.1µM*	7.9%	4.1%	-3.4%
O=c1c2ccccc2sc2ccccc12	-13.0%	.	.	5.7%	19.0%	-4.1%
COc1ccccc1Cc1nc2ccccc2nc1SCC(=O)NCc1ccccc1Cl	-10.7%	.	5.7%	12.8%	34.7%[57 µM]	.
Cc1ccc(CNC(=O)CCc2ccc(S(=O)(=O)NC3CCCCC3)cc2)cc1	10.3%[11.4 µM]	.	-7.9%	-22.7%	-8.4%	29.9µM*
CC(C)C[C@@H](CN1CCC[C@@H]1CN1C(=S)NC[C@@H]1Cc1ccc(O)cc1)N1C[C@H](Cc2ccc(O)cc2)N(CC2CCCCC2)C1=S	.	.	.	.	.	3.2%
CCOC(=O)N1CCN(Cc2ccc3ccccc3c2)CC1	25.1µM*	-4.6%	?	-9.4%	?	-5.8%
CC1=NN(C(N)=S)C(=O)C1N=Nc1ccc(Cl)cc1 (stereo not drawn)	?	4.4%	-6.1%	?	?	13.4µM*
O=c1[nH][nH]c2c1[C@H](c1ccc(F)cc1)O[C@H](C1CCCCC1)C2	.	.	.	.	.	-29.5%
COc1ccc(/C=N/NC(=O)c2ccoc2C)cc1CN1CCN(c2ccc(F)cc2)CC1	?	.	79.4µM*	4.7%	?	-6.2%
COc1ccc(-c2nc(-c3ccccc3)c(-c3cccs3)[nH]2)cc1OC	39.8µM*	.	8.5%	4.3%	-21.8%	2.8%
C=CCC(NCc1ccccc1)c1ccc(Cl)cc1 (stereo not drawn)	45.7%	40.6%	126.1%	5.6%	138.3%	-1.8%
Cc1onc(-c2ccccc2)c1-c1n[nH]c(=S)n1-c1ccccc1Cl	-28.1%	-2.1%	-25.6%	-6.5%	21.7%	-4.4%
CCOC(=O)C1=CN(Cc2ccco2)S(=O)(=O)NC1c1cccc(OC)c1 (stereo not drawn)	-13.0%	-0.8%	.	-0.8%	74.5%	-6.0%

Source: PubChem BioAssay
